Measured values as given in PubChem BioAssay AID1159580 (chemical genetic matrix, 2015).
Values joined by “and” are separate entries in the source; they are usually repeats but may differ in a detail not shown here. Identical values can stand only once. About 2,000 (36%) of roughly 5,500 compounds were called active. Not shown: some 18% with an inconclusive outcome. No stated cut-off is given here; in the data, active means normalized growth mostly below about 0.91 (no sharp cut-off); inconclusive means no clear call, values can overlap the other calls; inactive means mostly above about 0.92. The list shows a part of the results.

Test: chemical genetic growth profiling, strain panel (AID 1159580);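 further: tested at 20 µM; growth read once vehicle control cultures reached saturation at 30 °C; 1 = growth at the plate median or of vehicle wells; lower values mean less growth of the strain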
Settings: S. cerevisiae deletion strains, growth OD

Measured: normalized growth

CCC(=O)c1c(O)cc(O)cc1O
inactive: locus YAL013W, strain DEP1, active compounds read low 1.01 | locus YAL021C, strain ccr4, active compounds read low 0.953 | locus YAL026C, strain drs2, active compounds read low 0.975 | locus YAL030W, strain snc1, active compounds read low 0.983 | locus YBL061C, strain skt5, active compounds read low 0.98 | locus YBR009C, strain hhf1, active compounds read low 1.03 | locus YBR021W, strain FUR4, active compounds read low 1.03 | locus YBR023C, strain chs3, active compounds read low 0.994 | locus YBR171W, strain sec66, active compounds read low 0.979 | locus YBR229C, strain ROT2, active compounds read low 0.994 | locus YBR231C, strain swc5, active compounds read low 0.987 | locus YBR279W, strain paf1, active compounds read low 0.992 | locus YCL011C, strain gbp2, active compounds read low 0.989 | locus YCL016C, strain dcc1, active compounds read low 0.974 | locus YCL029C, strain bik1, active compounds read low 0.982 | locus YCL069W, strain vba3, active compounds read low 0.992 | locus YCR088W, strain abp1, active compounds read low 0.991 | locus YDL005C, strain med2, active compounds read low 0.977 | locus YDL035C, strain GPR1, active compounds read low 1.01 | locus YDL040C, strain nat1, active compounds read low 0.99 | locus YDL074C, strain BRE1, active compounds read low 1 | locus YDL101C, strain DUN1, active compounds read low 1.01 | locus YDL134C, strain PPH21, active compounds read low 1.01 | locus YDL185W, strain tfp1, active compounds read low 0.972 | locus YDL192W, strain arf1, active compounds read low 0.981 | locus YDR001C, strain nth1, active compounds read low 0.987 | locus YDR069C, strain doa4, active compounds read low 0.983 | locus YDR101C, strain arx1, active compounds read low 0.975 | locus YDR137W, strain rgp1, active compounds read low 0.968 | locus YDR150W, strain NUM1, active compounds read low 1 | locus YDR159W, strain sac3, active compounds read low 0.995 | locus YDR162C, strain NBP2, active compounds read low 1 | locus YDR195W, strain ref2 0.955 | locus YDR297W, strain sur2, active compounds read low 0.982 | locus YDR318W, strain mcm21, active compounds read low 0.977 | locus YDR334W, strain swr1, active compounds read low 0.979 | locus YDR335W, strain msn5, active compounds read low 0.986 | locus YDR388W, active compounds read low 0.981 | locus YDR392W, strain spt3, active compounds read low 0.968 | locus YDR502C, strain sam2, active compounds read low 0.979 | locus YEL003W, strain gim4, active compounds read low 0.99 | locus YEL037C, strain rad23, active compounds read low 0.982 | locus YEL061C, strain CIN8 (second series), active compounds read low 0.992 | locus YEL061C, strain CIN8, active compounds read low 1 | locus YER015W, strain faa2, active compounds read low 0.991 | locus YER016W, strain bim1, active compounds read low 0.968 | locus YER110C, active compounds read low 0.979 | locus YER111C, strain swi4, active compounds read low 1 | locus YER155C, strain BEM2 (second series), active compounds read low 0.983 | locus YER155C, strain BEM2, active compounds read low 0.989 | locus YER167W, strain BCK2, active compounds read low 1.01 | locus YFR010W, strain ubp6, active compounds read low 0.998 | locus YGL078C, strain dbp3, active compounds read low 0.975 | locus YGL086W, strain mad1, active compounds read low 0.995 | locus YGL167C, strain pmr1, active compounds read low 0.974 | locus YGL173C, strain kem1, active compounds read low 1.01 | locus YGL227W, strain vid30, active compounds read low 0.993 | locus YGL240W, strain doc1, active compounds read low 1 | locus YGL248W, strain PDE1, active compounds read low 1.01 | locus YGL253W, strain hxk2, active compounds read low 0.986 | locus YGR078C, strain PAC10, active compounds read low 1.01 | locus YGR135W, strain pre9, active compounds read low 0.985 | locus YGR229C, strain SMI1, active compounds read low 0.992 | locus YGR252W, strain gcn5, active compounds read low 0.921 | locus YHR013C, strain ard1, active compounds read low 0.938 | locus YHR027C, strain rpn1, active compounds read low 1.01 | locus YHR030C, strain SLT2, active compounds read low 1.01 | locus YHR079C, strain IRE1 (second series), active compounds read low 0.978 | locus YHR079C, strain IRE1, active compounds read low 1.03 | locus YHR094C, strain hxt1, active compounds read low 0.983 | locus YHR129C, strain ARP1, active compounds read low 0.999 | locus YHR142W, strain chs7, active compounds read low 0.989 | locus YHR200W, strain rpn10, active compounds read low 0.972 | locus YIL066C, strain RNR3, active compounds read low 1.01 | locus YIL073C, strain SPO22, active compounds read low 1.07 | locus YIL125W, strain kgd1, active compounds read low 0.984 | locus YIR030C, strain dcg1, active compounds read low 0.979 | locus YJL092W, strain hpr5, active compounds read low 0.987 | locus YJL095W, strain BCK1 (second series), active compounds read low 0.995 | locus YJL095W, strain BCK1, active compounds read low 1 and 1.02 | locus YJL115W, strain asf1, active compounds read low 0.996 | locus YJL129C, strain trk1, active compounds read low 0.996 | locus YJL134W, strain LCB3, active compounds read low 0.999 | locus YJL154C, strain vps35, active compounds read low 0.975 | locus YJL164C, strain tpk1, active compounds read low 0.993 | locus YJL166W, strain qcr8, active compounds read low 0.991 | locus YJL168C, strain set2, active compounds read low 0.979 | locus YJL187C, strain SWE1 (second series), active compounds read low 1.01 | locus YJR043C, strain POL32, active compounds read low 1.01 | locus YJR066W, strain TOR1, active compounds read low 0.97 | locus YJR075W, strain HOC1, active compounds read low 1.01
